In ChEMBL document CHEMBL5598561, “ASAP - In vitro binding kinetics” (2024):

Biological target: Nonstructural protein 3 (Zika virus) (UniProt A0A024AXB9)
Details: PRVABC59, Concentration 10.0 uM

Sequence of Nonstructural protein 3 (Zika virus) (A0A024AXB9 as listed by the source): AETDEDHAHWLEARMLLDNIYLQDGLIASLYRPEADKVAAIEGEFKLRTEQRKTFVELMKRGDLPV

Work on `NCCCCc1ccc(NC(=O)c2cc(Cl)cc3[nH]ncc23)cc1` yielded a pKD (Immobilization level 10000.0 pg/mm2, Rmax 4.0 pg/mm2, ka 200640.001 M-1s-1, kd 1.917 1/s) of 5.02, a pKD (Immobilization level 12000.0 pg/mm2, Rmax 9.0 pg/mm2, ka 275409.297 M-1s-1, kd 4.372 1/s) of 4.8 and a pKD (Immobilization level 13000.0 pg/mm2, Rmax 11.0 pg/mm2, ka 186293.866 M-1s-1, kd 4.24 1/s) of 4.64.
Work on `O=C(Nc1ccc2c(c1)CNC2)c1cc(Cl)cc(C2CC2)c1` yielded a pKD (Immobilization level 10000.0 pg/mm2, Rmax 36.0 pg/mm2, ka 451548.811 M-1s-1, kd 1.111 1/s) of 5.61, a pKD (Immobilization level 12000.0 pg/mm2, Rmax 40.0 pg/mm2, ka 259383.571 M-1s-1, kd 0.558 1/s) of 5.67 and a pKD (Immobilization level 13000.0 pg/mm2, Rmax 32.0 pg/mm2, ka 444846.323 M-1s-1, kd 0.765 1/s) of 5.76.
Compound `O=C(Nc1ccc2c(c1)CNC2)c1cncc(-c2ccccc2)c1` has a pKD (Immobilization level 4900.0 pg/mm2, Rmax 10.0 pg/mm2, ka 220188.498 M-1s-1, kd 3.981 1/s) of 4.74 and a pKD (Immobilization level 5500.0 pg/mm2, Rmax 48.0 pg/mm2, ka 177152.77 M-1s-1, kd 5.77 1/s) of 4.49.
`O=C(Nc1ccc2c(c1)CNC2)c1nccc2[nH]ncc12` was tested, and the pKD (Immobilization level 12000.0 pg/mm2, Rmax 10.0 pg/mm2, ka 215121.382 M-1s-1, kd 2.565 1/s) was 4.92.
Work on `O=C(Nc1ccc2c(c1)CNC2)c1cc(Cl)cc(-n2cccc2)c1` yielded a pKD (Immobilization level 10000.0 pg/mm2, Rmax 42.0 pg/mm2, ka 59822.118 M-1s-1, kd 0.636 1/s) of 4.97, a pKD (Immobilization level 12000.0 pg/mm2, Rmax 78.0 pg/mm2, ka 29884.208 M-1s-1, kd 0.167 1/s) of 5.25 and a pKD (Immobilization level 13000.0 pg/mm2, Rmax 57.0 pg/mm2, ka 51449.064 M-1s-1, kd 0.399 1/s) of 5.11.
In the case of `C[C@H]1Oc2c(cccc2C(=O)Nc2ccc3c(c2)CNC3)NC1=O`, the pKD (Immobilization level 10000.0 pg/mm2, Rmax 20.0 pg/mm2, ka 247912.445 M-1s-1, kd 2.654 1/s) is reported as 4.97, the pKD (Immobilization level 12000.0 pg/mm2, Rmax 35.0 pg/mm2, ka 236689.654 M-1s-1, kd 1.809 1/s) is reported as 5.12 and the pKD (Immobilization level 13000.0 pg/mm2, Rmax 26.0 pg/mm2, ka 250555.254 M-1s-1, kd 1.96 1/s) is reported as 5.11.
`O=C1Cc2c(cc(Br)cc2C(=O)Nc2ccc3c(c2)CNC3)N1` was tested, and the pKD (Immobilization level 10000.0 pg/mm2, Rmax 28.0 pg/mm2, ka 911035.824 M-1s-1, kd 0.165 1/s) was 6.74, the pKD (Immobilization level 12000.0 pg/mm2, Rmax 50.0 pg/mm2, ka 582104.975 M-1s-1, kd 0.125 1/s) was 6.67 and the pKD (Immobilization level 13000.0 pg/mm2, Rmax 39.0 pg/mm2, ka 879294.654 M-1s-1, kd 0.141 1/s) was 6.79.
In the case of `O=C(Nc1ccc2c(c1)CNC2)c1cc(Cl)cc2nccnc12`, the pKD (Immobilization level 10000.0 pg/mm2, Rmax 21.0 pg/mm2, ka 195303.568 M-1s-1, kd 2.342 1/s) is reported as 4.92, the pKD (Immobilization level 12000.0 pg/mm2, Rmax 40.0 pg/mm2, ka 106100.572 M-1s-1, kd 1.111 1/s) is reported as 4.98 and the pKD (Immobilization level 13000.0 pg/mm2, Rmax 32.0 pg/mm2, ka 148862.644 M-1s-1, kd 1.839 1/s) is reported as 4.91.
`O=C(Nc1ccc2c(c1)CNC2)c1ccccc1-n1cccc1` gave a pKD (Immobilization level 5500.0 pg/mm2, Rmax 27.0 pg/mm2, ka 207569.847 M-1s-1, kd 8.279 1/s) of 4.4.
For `CC(C)(C)c1ccc(Cl)cc1C(=O)Nc1ccc2c(c1)CNC2`, the pKD (Immobilization level 10000.0 pg/mm2, Rmax 29.0 pg/mm2, ka 451041.562 M-1s-1, kd 5.162 1/s) was 4.94, the pKD (Immobilization level 12000.0 pg/mm2, Rmax 32.0 pg/mm2, ka 233803.873 M-1s-1, kd 2.593 1/s) was 4.96 and the pKD (Immobilization level 13000.0 pg/mm2, Rmax 24.0 pg/mm2, ka 278548.314 M-1s-1, kd 2.759 1/s) was 5.
For `O=C(Nc1ccc2c(c1)CN(CC(F)F)C2)c1cc(Cl)cc2[nH]ncc12`, the pKD (Immobilization level 5500.0 pg/mm2, Rmax 11.0 pg/mm2, ka 80918.609 M-1s-1, kd 0.287 1/s) was 5.45.
`O=C1Cc2c(cccc2C(=O)Nc2ccc3c(c2)CNC3)N1` gave a pKD (Immobilization level 3900.0 pg/mm2, Rmax 48.0 pg/mm2, ka 37165.995 M-1s-1, kd 0.04 1/s) of 5.97 and a pKD (Immobilization level 5500.0 pg/mm2, Rmax 106.0 pg/mm2, ka 18457.516 M-1s-1, kd 0.041 1/s) of 5.65.
`O=C(Nc1ccc2c(c1)CNC2)c1cc(Cl)ccc1-n1ccnc1` was tested, and the pKD (Immobilization level 10000.0 pg/mm2, Rmax 38.0 pg/mm2, ka 298408.653 M-1s-1, kd 1.639 1/s) was 5.26, the pKD (Immobilization level 12000.0 pg/mm2, Rmax 63.0 pg/mm2, ka 203693.474 M-1s-1, kd 1.266 1/s) was 5.21 and the pKD (Immobilization level 13000.0 pg/mm2, Rmax 40.0 pg/mm2, ka 299200.161 M-1s-1, kd 1.542 1/s) was 5.29.
In the case of `O=C(NCC(F)F)[C@H](Nc1ccc2c(c1)CNC2)c1cc(Cl)cc(C2CC2)c1`, the pKD (Immobilization level 10000.0 pg/mm2, Rmax 47.0 pg/mm2, ka 474542.901 M-1s-1, kd 0.05 1/s) is reported as 6.97, the pKD (Immobilization level 12000.0 pg/mm2, Rmax 82.0 pg/mm2, ka 199001.376 M-1s-1, kd 0.068 1/s) is reported as 6.46 and the pKD (Immobilization level 13000.0 pg/mm2, Rmax 74.0 pg/mm2, ka 337297.719 M-1s-1, kd 0.055 1/s) is reported as 6.78.
Work on `O=C(Nc1ccc2c(c1)CNC2)c1c[nH]c2ncc(F)cc12` yielded a pKD (Immobilization level 5500.0 pg/mm2, Rmax 31.0 pg/mm2, ka 181164.217 M-1s-1, kd 6.639 1/s) of 4.44.
Work on `NCc1cc(NC(=O)c2cc(Cl)cc(NC(=O)OCc3ccccc3)c2)cc(C2=CC[C@H](C(=O)O)C2)c1` yielded a pKD (Immobilization level 5500.0 pg/mm2, Rmax 9.0 pg/mm2, ka 171424.656 M-1s-1, kd 2.389 1/s) of 4.86.
`Cc1ccc2cc(Cl)cc(C(=O)Nc3ccc4c(c3)CNC4)c2n1` gave a pKD (Immobilization level 10000.0 pg/mm2, Rmax 26.0 pg/mm2, ka 93254.644 M-1s-1, kd 1.647 1/s) of 4.75, a pKD (Immobilization level 12000.0 pg/mm2, Rmax 38.0 pg/mm2, ka 56274.373 M-1s-1, kd 0.881 1/s) of 4.8 and a pKD (Immobilization level 13000.0 pg/mm2, Rmax 28.0 pg/mm2, ka 92341.007 M-1s-1, kd 1.18 1/s) of 4.89.
`N#Cc1ccc(Cl)c(C(=O)Nc2ccc3c(c2)CNC3)c1` was tested, and the pKD (Immobilization level 10000.0 pg/mm2, Rmax 28.0 pg/mm2, ka 455778.547 M-1s-1, kd 4.384 1/s) was 5.02, the pKD (Immobilization level 12000.0 pg/mm2, Rmax 32.0 pg/mm2, ka 264828.882 M-1s-1, kd 2.458 1/s) was 5.03 and the pKD (Immobilization level 13000.0 pg/mm2, Rmax 23.0 pg/mm2, ka 313770.073 M-1s-1, kd 2.521 1/s) was 5.09.
With `Cc1cccc(CNc2ccc(Cl)cc2C(=O)Nc2ccc3c(c2)CNC3)n1` the pKD (Immobilization level 10000.0 pg/mm2, Rmax 24.0 pg/mm2, ka 19887.988 M-1s-1, kd 1.214 1/s) was 4.21, the pKD (Immobilization level 12000.0 pg/mm2, Rmax 8.0 pg/mm2, ka 63837.388 M-1s-1, kd 0.552 1/s) was 5.06 and the pKD (Immobilization level 13000.0 pg/mm2, Rmax 43.0 pg/mm2, ka 14963.881 M-1s-1, kd 1.059 1/s) was 4.15.
In the case of `O=C(Nc1ccc2c(c1)CNC2)c1cc(Cl)ccc1OC1CCCC1`, the pKD (Immobilization level 12000.0 pg/mm2, Rmax 40.0 pg/mm2, ka 319034.623 M-1s-1, kd 3.897 1/s) is reported as 4.91.
`O=C(Nc1ccc2c(c1)CNC2)c1cccc(-c2cnco2)c1` gave a pKD (Immobilization level 12000.0 pg/mm2, Rmax 4.0 pg/mm2, ka 566629.865 M-1s-1, kd 1.936 1/s) of 5.47.
